# ± gives the standard deviation of the averaged measurements.
# Experiments:
# DLD1 [1] = assay: cell viability (CellTiter-Glo) relative to plate median (fraction of plate median); higher = more viable cells; conditions: 5 µM; treatment time 24 h; reporter: 7TFP
# In short: (§1)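 Values are well luminescence normalised to the plate median, from either a firefly luciferase or a CellTiterGlo readout on parallel plates. The cells, colorectal cancer lines stably transduced with lentiviral 7TFP or TCF4/Wnt firefly luciferase reporters, were treated with library compounds at a final 5 µM for 24 h. The mean of two independent replicates is listed.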
# HCT116 = assay: as above; conditions: 5 µM; treatment time 24 h; reporter: TCF4/Wnt
# In short: as §1
# SW480 [2] = assay: as above; conditions: 5 µM; treatment time 24 h; reporter: 7TFP
# In short: as §1
# DLD1 [3] = assay: TCF/Wnt firefly luciferase reporter signal relative to plate median (fraction of plate median); higher = higher Wnt reporter signal; conditions: 5 µM; treatment time 24 h; reporter: 7TFP
# In short: as §1
# SW480 [4] = assay: as above; conditions: 5 µM; treatment time 24 h; reporter: 7TFP
# In short: as §1
SMILES,cell viability (DLD1 [1]),cell viability (HCT116),cell viability (SW480 [2]),TCF/Wnt firefly luciferase reporter signal (DLD1 [3]),TCF/Wnt firefly luciferase reporter signal (SW480 [4])
CN(C)CCOC(C)(c1ccccc1)c1ccccn1 (stereo not given),1.1 ± 0.2,0.947 ± 0.1,1.04 ± 0.042,0.999 ± 0.016,1.04 ± 0.014
CC1(C)CC2C1CCC1(C)OC2(C)CCC1O (stereo not given),1.045 ± 0.0071,1.1 ± 0.014,1.06 ± 0.028,1.02 ± 0.036,0.994 ± 0.094
Cc1cc(O)c(C=O)c2c1C(=O)Oc1c(C)c(O)c3c(c1O2)C(O)OC3=O (stereo not given),0.975 ± 0.092,1.11,0.988 ± 0.017,1.04 ± 0.068,1.02 ± 0.036
Cc1nnc(SCC2=C(C(=O)O)N3C(=O)[C@@H](NC(=O)Cn4cnnn4)[C@H]3SC2)s1,0.941 ± 0.035,0.941 ± 0.011,0.962 ± 0.044,0.942 ± 0.15,0.834 ± 0.16
Nc1ncnc2c1ncn2[C@@H]1O[C@H](CO)[C@@H](O)[C@H]1O,1.06 ± 0.014,1.06 ± 0.09,1.04 ± 0.035,1.07 ± 0.17,1.15 ± 0.028
COc1cc2c(=O)c(-c3ccc4c(c3)OCO4)coc2c(OC)c1OC,1.05 ± 0.05,1.01 ± 0.073,1 ± 0.011,0.94 ± 0.05,0.922 ± 0.026
Cc1ccc(C)c(OCCCC(C)(C)C(=O)O)c1,0.985 ± 0.092,0.986 ± 0.034,1.01 ± 0.015,1.015 ± 0.0071,1.06 ± 0.05
CC(=O)O[C@@H]1CC[C@@]2(C)C(C[C@@H](OC(C)=O)[C@@]3(C)C4=CC(=O)O[C@@H](c5ccoc5)[C@]4(C)CCC23)C1(C)C (stereo partly drawn) [3alpha-ACETOXYDIHYDRODEOXYGEDUNIN],1 ± 0.021,1.04 ± 0.11,0.956 ± 0.026,1.25 ± 0.22,1.11 ± 0.028
COC1=C(OC)C(=O)C(C/C=C(\C)CC/C=C(\C)CC/C=C(\C)CC/C=C(/C)CC/C=C(\C)CC/C=C(\C)CC/C=C(\C)CC/C=C(\C)CC/C=C(\C)CCC=C(C)C)=C(C)C1=O,1.02 ± 0.035,0.993 ± 0.067,1.115 ± 0.0071,0.98 ± 0.057,0.923 ± 0.15
CO[C@H]1O[C@H](CO)C(O[C@@H]2OC(C(=O)O)[C@@H](O[C@H]3O[C@H](COS(=O)(=O)O)C(O[C@@H]4OC(C(=O)O)[C@@H](O[C@H]5O[C@H](CO)C(O[C@@H]6OC(C(=O)O)[C@@H](O[C@H]7O[C@H](COS(=O)(=O)O)C(O[C@@H]8OC(C(=O)O)=C[C@H](O)C8OS(=O)(=O)O)[C@H](O)[C@H]7NC(C)=O)[C@H](O)[C@H]6O)[C@H](O)[C@H]5NC(C)=O)[C@H](O)[C@H]4O)[C@H](O)[C@H]3NC(C)=O)[C@H](O)[C@H]2O)[C@H](O)[C@H]1NC(C)=O (stereo not given in full),0.988 ± 0.032,1.05 ± 0.1,1.025 ± 0.0071,0.977 ± 0.2,0.98 ± 0.043
N=C(NCCCCCCNC(=N)NC(=N)Nc1ccc(Cl)cc1)NC(=N)Nc1ccc(Cl)cc1,0.952 ± 0.031,1.02 ± 0.11,1.07 ± 0.028,1.07 ± 0.021,0.851 ± 0.052
C=C1C[C@]23C[C@@]1(O)CC[C@H]2[C@@]12C=C[C@H](O)[C@@](C)(C(=O)O1)[C@H]2[C@@H]3C(=O)O,1.03 ± 0.014,1.08 ± 0.05,1.02 ± 0.052,0.88 ± 0.0028,0.869 ± 0.14
OC(CCN1CCCC1)(c1ccccc1)C1CCCCC1 (stereo not given),1.03,1.01 ± 0.043,1.03 ± 0.054,1.12 ± 0.15,0.981 ± 0.017
Nc1nc(=O)c2[nH]c(=O)cnc2[nH]1,1.01 ± 0.14,1.06 ± 0.078,0.954 ± 0.018,0.981 ± 0.098,0.987 ± 0.075
C#CCN(C)Cc1ccccc1,0.947 ± 0.053,1.08 ± 0.042,0.943 ± 0.0099,1.14 ± 0.014,1.03 ± 0.05
CCN1CCN(C(=O)N[C@@H](C(=O)N[C@@H]2C(=O)N3C(C(=O)O)=C(CSc4nnnn4C)CS[C@H]23)c2ccc(O)cc2)C(=O)C1=O,0.973 ± 0.053,1.06 ± 0.035,0.951 ± 0.023,0.886 ± 0.042,1.01 ± 0.098
O=C(O)c1cc(=O)c2c(Cl)cc(Cl)cc2[nH]1,0.944 ± 0.12,0.968 ± 0.059,0.976 ± 0.091,0.835 ± 0.021,0.911 ± 0.052
